Source: the supplement of paper PMC11219838
Values without a mark were called inactive.

These compounds were tested on Meloidogyne hapla J2 (assay: proportion of mobile M. hapla J2 relative to DMSO control (fraction of DMSO control); higher = more viable, less nematicidal, active = 0.7 or less). Conditions: 60 µM; 5 days; temperature: 20 °C.
Experimental: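 DODA library (846 commercial 1,3,4- and 1,2,4-oxadiazole compounds plus commercial nematicide controls) screened at a single dose of 60 µM (0.6% DMSO) in 96-well plates, two biological replicates. Read-outs: C. elegans N2 L1 survival/reproduction score at day 6, 20 °C (0: 0-10 worms, 1: 11-20, 2: 21-50, 3: >50, 4: overgrown/starved). C. elegans daf-2 dauer, D. dipsaci and M. hapla J2 mobility at day 5, 20 °C, and P. penetrans mobility at day 5, 20 °C, each relative to DMSO controls. M. hapla egg hatching at day 12, 25 °C, relative to the mean of 8 DMSO wells on the same plate.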

SMILES	proportion of mobile M. hapla J2
CC[C@H](C)[C@H]1O[C@]2(C=C[C@@H]1C)C[C@@H]1C[C@@H](C/C=C(\C)[C@@H](O[C@H]3C[C@H](OC)[C@@H](O[C@H]4C[C@H](OC)[C@@H](O)[C@H](C)O4)[C@H](C)O3)[C@@H](C)/C=C/C=C3\CO[C@@H]4[C@H](O)C(C)=C[C@@H](C(=O)O1)[C@]34O)O2.CO[C@H]1C[C@H](O[C@H]2[C@H](C)O[C@@H](O[C@@H]3/C(C)=C/C[C@@H]4C[C@@H](C[C@]5(C=C[C@H](C)[C@@H](C(C)C)O5)O4)OC(=O)[C@@H]4C=C(C)[C@@H](O)[C@H]5OC/C(=C\C=C\[C@@H]3C)[C@]54O)C[C@@H]2OC)O[C@@H](C)[C@@H]1O [abamectin]	1.03
O=C(NCCc1ncc(C(F)(F)F)cc1Cl)c1ccccc1C(F)(F)F [fluopyram]	0.653 (active)
CC(C)NC(=O)N1CC(=O)N(c2cc(Cl)cc(Cl)c2)C1=O [iprodione]	1.03
CNC(=O)O/N=C(\SC)C(=O)N(C)C [oxamyl]	0.936
